Screening results deposited in PubChem by Broad Institute.
Hits are enriched below; roughly 6.8% of the tested compounds scored in any of these assays.
T cruzi growth-1 = T. cruzi intracellular proliferation inhibitors, primary screen, cell-based, beta-gal Tulahuen parasites, NIH3T3 host, luminescence; T. cruzi beta-gal in NIH3T3, GalScreen luminescence, 90 h; inhibition, % at 8.34 µM; actives 5.9% (n = 77,000); AID 624255, 2012;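 active = mean inhibition above about 93%, with at least 55% of replicates each passing it, limit read from the data, passing the limit was not always enough; inconclusive = only one of those two conditions holds; inactive = neither condition holds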
Pf Dd2 growth = P. falciparum Dd2 growth inhibitors, primary screen, SYBR Green fluorescence, single dose replicates; 72 h; hits give low values; activity change, % at 10 µM; actives 2.3% (n = 94,000); AID 1159554, 2015; in the data active = activity change below about -80%; inconclusive = no clear call, values can overlap the other calls
C diff HTS = C. difficile growth inhibitors, primary screen, HTS | Clostridium difficile clinical isolate growth, OD600, 24 h; hits give low values | growth activity, negative = inhibition, % at 16 µg/mL (by protocol) | actives 0.25% (n = 86,000);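 active = mean growth activity at or below -80% and every replicate also at or below -80%; inconclusive = mean at or below -80% but some replicate above -80%; inactive = mean growth activity above -80%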;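 also: 0% = DMSO wells and -100% = levofloxacin 16 µg/mL wells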
T cruzi growth-2 = T. cruzi intracellular proliferation inhibitors, confirmation, cell-based, NIH3T3 host, beta-gal parasite, luminescence, cherry-pick | AID 651739, 2012 | T. cruzi beta-gal in NIH3T3, GalScreen luminescence, 90 h | inhibition, % at 8.35 µM | actives 72% (n = 5,600) | shares compounds with T cruzi growth-1;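 active = mean replicate inhibition above about 95% and at least 55% of replicates individually reaching it, limit read from the data; inconclusive = only one of the two criteria is met; inactive = neither criterion is met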
T cruzi growth-3 = inhibitors of intracellular T. cruzi replication, confirmation, NIH3T3 host cells, beta-gal parasites, cherry-pick, set 2. shares compounds with T cruzi growth-1. T. cruzi beta-gal in NIH3T3, GalScreen luminescence, 90 h. inhibition, % at 2.09 µM. actives 21% (n = 5,600);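 active = mean inhibition above about 95%, with at least 55% of replicates also reaching it, limit read from the data; inconclusive = meets just one of the two conditions; inactive = meets neither condition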;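 also: plate controls were neutral control median for no effect and positive control median for full effect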
3T3 cytotox = cytotoxicity in mouse NIH/3T3 fibroblasts, confirmation, cytotoxicity control for T. cruzi proliferation inhibitor project, cell-based, cherry-pick, single point. shares compounds with T cruzi growth-1. NIH/3T3 viability, CellTiter-Glo ATP luminescence, 90 h. cytotoxicity (signal decrease), % at 8.35 µM. actives 14% (n = 5,600);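 active = mean signal decrease across replicates above about 35% based on untreated-well scatter, with enough replicates individually passing, limit read from the data; inconclusive = no rule stated though some were filed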;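 also: 0% = median of neutral control wells and 100% = median of positive control wells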
NIH3T3 tox 2 = NIH/3T3 fibroblast cytotoxicity, confirmation, cytotoxicity control, cell-based, cherry-pick, single point, set 2 | inhibition, % at 24.9 µM | NIH/3T3 viability, CellTiter-Glo ATP luminescence, 90 h | actives 56% (n = 5,600) | AID 651744, 2012 | shares compounds with T cruzi growth-1;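 active = mean loss of cell viability signal at or above a set limit, and enough replicates individually reaching it; inconclusive = meets only the mean limit or only the replicate share; inactive = meets neither condition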;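 also: 0% = median of neutral control wells and 100% = median of positive control wells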
* marks the source's active call; other numbers are inactive results; ? = inconclusive; nt = no result given; ! = not confirmed by another sample.

SMILES | T cruzi growth-1 | Pf Dd2 growth | C diff HTS | T cruzi growth-2 | T cruzi growth-3 | 3T3 cytotox | NIH3T3 tox 2
C[C@@H]1CN([C@H](C)CO)C(=O)c2cc(NS(=O)(=O)c3ccc(Cl)cc3)ccc2O[C@@H](C)CCCCO[C@@H]1CN(C)S(=O)(=O)c1ccccc1 | 118* | -64 | -3 | 104* | 93 | -27 | 22
C[C@@H]1CCCCO[C@H](CN(C)Cc2ccc(C(F)(F)F)cc2)[C@H](C)CN([C@H](C)CO)C(=O)c2cc(NS(=O)(=O)c3cccs3)ccc2O1 | 101* | -39 | -12 | 99* | 117* | 25 | 105*
C[C@@H]1CN([C@H](C)CO)C(=O)Cc2cc(NS(=O)(=O)c3ccc(Cl)cc3)ccc2O[C@H]1CN(C)Cc1ccc2c(c1)OCO2 | 113* | 8 | -3 | 108* | 86 | 14 | 3
COCC(=O)N1CC2(C1)CN(Cc1cc(F)ccc1F)[C@@H](CO)c1[nH]c3cc(OC)ccc3c12 | nt | -71 | 7 | nt | nt | nt | nt
COc1ccc(NC(=O)N(C)C[C@@H]2Oc3c(NC(=O)CCCCCC(=O)Nc4ccccc4N)cccc3C(=O)N([C@@H](C)CO)C[C@@H]2C)cc1 | nt | -61 | -1 | nt | nt | nt | nt
O=C(C[C@H]1CC[C@H]2[C@@H](COC[C@H](O)CN2Cc2cccc(Cl)c2)O1)N1CCCCC1 | 122* | 4 | 16 | 78 | 30 | 0 | 10
C[C@H](CO)N1C[C@H](C)[C@@H](CN(C)C(=O)c2ccncc2)OCCCC[C@H](C)Oc2ccc(NC(=O)Cc3ccccc3)cc2C1=O | 13 | -27 | 3 | nt | nt | nt | nt
Cc1ccc(S(=O)(=O)N(C)C[C@H]2OCCCC[C@@H](C)Oc3ccc(NC(=O)Nc4ccc5c(c4)OCO5)cc3C(=O)N([C@@H](C)CO)C[C@@H]2C)cc1 | nt | -73 | nt | nt | nt | nt | nt
COc1cccc(-c2ccc([C@H]3[C@H](CO)N4C(=O)CN(C(=O)C5CCC5)C[C@@H]34)cc2)c1 | nt | -1 | -1 | nt | nt | nt | nt
O=C(C[C@@H]1CC[C@H]2[C@@H](COC[C@H](O)CN2Cc2ccc3c(c2)OCO3)O1)Nc1ccc(-c2ccccc2)cc1 | ? | -50 | 84 | 103* | 78 | -15 | 92*
O=C(C1CCC1)N1CC(=O)N2[C@@H](CO)[C@@H](c3ccc(C4=CCCCC4)cc3)[C@@H]2C1 | nt | -1 | 4 | nt | nt | nt | nt
C[C@@H]1CCCCO[C@@H](CN(C)S(=O)(=O)c2ccc(Cl)cc2)[C@H](C)CN([C@@H](C)CO)C(=O)c2cc(NS(=O)(=O)c3ccc(Cl)cc3)ccc2O1 | 61 | 1 | 5 | nt | nt | nt | nt
Cc1ccccc1-c1ccc(C2[C@@H]3CN(S(=O)(=O)Cc4ccccc4)C[C@H]2N3)cc1 (stereo partly drawn) | nt | -52 | 52 | nt | nt | nt | nt
C[C@@H]1CN([C@H](C)CO)C(=O)Cc2cc(NS(=O)(=O)c3cccs3)ccc2O[C@@H]1CN(C)S(=O)(=O)c1cccs1 | 44 | -16 | nt | nt | nt | nt | nt
O=C(Nc1cccc(F)c1)N1CCCCN2[C@H](CO)[C@@H](c3ccc(C#Cc4cccnc4)cc3)[C@H]2C1 | 95 | -71 | 5 | nt | nt | nt | nt
COc1ccc(C#Cc2ccc3c(c2)[C@@H]2[C@@H](CCN2C(=O)C2CCOCC2)[C@@H](CO)N3)cc1 | 16 | -15 | -22 | nt | nt | nt | nt
C[C@@H]1CN([C@@H](C)CO)C(=O)c2cc(C#Cc3ccccc3F)cnc2O[C@@H]1CN(C)S(=O)(=O)c1ccccc1F | 98* | -61 | 3 | 95* | 80 | 56* | 61*
CCCNC(=O)N(C)C[C@H]1Oc2cc(C#CC3CC3)ccc2S(=O)(=O)N([C@@H](C)CO)C[C@@H]1C | 27 | -7 | -2 | nt | nt | nt | nt
C[C@@H]1CN([C@@H](C)CO)C(=O)c2cc(NS(=O)(=O)c3cccs3)ccc2O[C@@H](C)CCCCO[C@@H]1CN(C)C(=O)Nc1ccccc1 | 16 | nt | -3 | nt | nt | nt | nt
O=S(=O)(Cc1ccccc1)N1CCCCN2[C@H](C1)[C@H](c1ccc(-c3ccncc3)cc1)[C@@H]2CO | -26 | -22 | 5 | nt | nt | nt | nt
CC(C)C#Cc1cnc2c(c1)C(=O)N([C@@H](C)CO)C[C@@H](C)[C@@H](CN(C)C(=O)Cc1ccncc1)O2 | 39 | -26 | 0 | nt | nt | nt | nt
Cc1ccc(S(=O)(=O)N2CC[C@H]3[C@H](CO)Nc4ccc(-c5ccccc5F)cc4[C@H]32)cc1 | ? | 12 | -4 | 103* | 87 | 46* | 85*
C/C=C/c1ccc2c(c1)O[C@@H](CN(C)Cc1ccncc1)[C@H](C)CN([C@H](C)CO)S2(=O)=O | 102* | -55 | -1 | 99* | 104* | ? | 69*
COc1ccc(-c2ccc3c(c2)[C@@H]2[C@@H](CCN2C(=O)NC(C)C)[C@H](CO)N3C)cc1 | 29 | -24 | 4 | nt | nt | nt | nt
COc1ccc(S(=O)(=O)Nc2ccc3c(c2)C(=O)N([C@H](C)CO)C[C@@H](C)[C@H](CN(C)C(=O)Nc2cccc4ccccc24)OCCCC[C@@H](C)O3)cc1 | 87 | -32 | nt | nt | nt | nt | nt
SMILES | T cruzi growth-1 | Pf Dd2 growth | C diff HTS | T cruzi growth-2 | T cruzi growth-3 | 3T3 cytotox | NIH3T3 tox 2
CCCC#Cc1cnc2c(c1)C(=O)N([C@H](C)CO)C[C@@H](C)[C@H](CN(C)C(=O)CCN1CCCCC1)O2 | nt | -8 | 4 | nt | nt | nt | nt
CCNC(=O)[C@@H]1[C@@H](CO)[C@@H]2Cn3c(ccc(-c4ccc(OC)cc4)c3=O)[C@@H]2N1Cc1ccccc1 | 100* | -21 | 1 | 6 | -25 | -13 | 0
N#C[C@@H]1[C@@H](c2ccccc2C2=CCCC2)[C@@H](CO)N1C(=O)NC1CCCCC1 | nt | 9 | 0 | nt | nt | nt | nt
CN1c2ccc(-c3ccccc3)cc2[C@@H]2[C@@H](CCN2C(=O)Cc2ccccc2)[C@@H]1CO | 102* | 10 | 13 | 103* | 111* | -15 | 106*
C[C@H](CO)N1C[C@H](C)[C@@H](CN(C)Cc2cccnc2)Oc2cc(-c3ccccc3)ccc2S1(=O)=O | 84 | -45 | -3 | nt | nt | nt | nt
O=C(C[C@H]1CC[C@@H]2[C@H](COC[C@H](O)CN2S(=O)(=O)c2ccccc2)O1)Nc1ccc(-c2ccccc2)cc1 | 88 | -20 | nt | nt | nt | nt | nt
C[C@@H]1CN([C@@H](C)CO)C(=O)c2cccc(NC(=O)c3cnccn3)c2O[C@H]1CN(C)Cc1ccc(C(=O)Nc2ccccc2N)cc1 | 112* | -93* | 6 | 107* | 85 | 33 | 42*
COCC(=O)NC[C@@H]1N[C@@H](CO)[C@H]1c1ccc(C2=CCCC2)cc1 | -1 | 22 | 7 | nt | nt | nt | nt
COc1ccc2c3c(n(C)c2c1)[C@H](CO)N(C(=O)c1ccncc1)CC31CCN(S(C)(=O)=O)CC1 | nt | 15 | 3 | nt | nt | nt | nt
